Source: PubChem BioAssay AID1159580 (chemical genetic matrix, 2015)
Where “and” joins values, the source holds several entries; their conditions need not be identical. Equal entries are not always repeated. Out of some 5,500 compounds screened, about 2,000 (36%) were called active. Roughly 18% stayed inconclusive and do not appear here. The list shows a part of the results. A number with no mark means an inactive call. Cut-off read from the data, not from the text of the source: active = normalized growth mostly below about 0.91 (no sharp cut-off); inconclusive = no clear call, values can overlap the other calls; inactive = mostly above about 0.92.

Test: chemical genetic growth profiling, strain panel (AID 1159580);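 note: tested at 20 µM; growth read once vehicle control cultures reached saturation at 30 °C; 1 = growth at the plate median or of vehicle wells; lower values mean less growth of the strain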
Details: S. cerevisiae deletion strains, growth OD

Which normalized growth (locus YAL013W, strain DEP1, active compounds read low) does the source give for `Nc1c2ccccc2nc2ccccc12` here?
Its normalized growth is 0.734 (active).

What about the normalized growth (locus YAL021C, strain ccr4, active compounds read low) of the same compound?
Its normalized growth is 0.568 (active).

And the normalized growth (locus YAL026C, strain drs2, active compounds read low)?
The normalized growth was 0.675 (active).

And the normalized growth (locus YAL030W, strain snc1, active compounds read low)?
The normalized growth was 0.566 (active).

And the normalized growth (locus YBL061C, strain skt5, active compounds read low)?
Its normalized growth is 0.754 (active).

And the normalized growth (locus YBR009C, strain hhf1, active compounds read low)?
The normalized growth was 0.378 (active).

What about the normalized growth (locus YBR021W, strain FUR4, active compounds read low) of the same compound?
The normalized growth was 1.02.

And the normalized growth (locus YBR023C, strain chs3, active compounds read low)?
The normalized growth was 0.759 (active).

What about the normalized growth (locus YBR171W, strain sec66, active compounds read low) of the same compound?
Its normalized growth is 1.09.

And the normalized growth (locus YBR229C, strain ROT2, active compounds read low)?
Its normalized growth is 1.01.

What about the normalized growth (locus YBR231C, strain swc5, active compounds read low) of the same compound?
Its normalized growth is 0.61 (active).

And the normalized growth (locus YBR279W, strain paf1, active compounds read low)?
Its normalized growth is 0.55 (active).

What about the normalized growth (locus YCL011C, strain gbp2, active compounds read low) of the same compound?
Its normalized growth is 0.526 (active).

And the normalized growth (locus YCL016C, strain dcc1, active compounds read low)?
Its normalized growth is 0.453 (active).

And the normalized growth (locus YCL029C, strain bik1, active compounds read low)?
The normalized growth was 0.412 (active).

What about the normalized growth (locus YCL061C, strain MRC1, active compounds read low) of the same compound?
Its normalized growth is 0.801 (active).

And the normalized growth (locus YCL069W, strain vba3, active compounds read low)?
The normalized growth was 0.732 (active).

And the normalized growth (locus YCR088W, strain abp1, active compounds read low)?
The normalized growth was 0.737 (active).

What about the normalized growth (locus YDL005C, strain med2, active compounds read low) of the same compound?
Its normalized growth is 0.781 (active).

What about the normalized growth (locus YDL035C, strain GPR1, active compounds read low) of the same compound?
Its normalized growth is 0.478 (active).

What about the normalized growth (locus YDL040C, strain nat1, active compounds read low) of the same compound?
Its normalized growth is 0.838 (active).

And the normalized growth (locus YDL074C, strain BRE1, active compounds read low)?
Its normalized growth is 0.484 (active).

And the normalized growth (locus YDL101C, strain DUN1, active compounds read low)?
The normalized growth was 0.782 (active).

And the normalized growth (locus YDL134C, strain PPH21, active compounds read low)?
Its normalized growth is 0.729 (active).

And the normalized growth (locus YDL185W, strain tfp1, active compounds read low)?
The normalized growth was 1.

And the normalized growth (locus YDL192W, strain arf1, active compounds read low)?
The normalized growth was 0.622 (active).

And the normalized growth (locus YDR001C, strain nth1, active compounds read low)?
Its normalized growth is 0.89 (active).

What about the normalized growth (locus YDR069C, strain doa4, active compounds read low) of the same compound?
The normalized growth was 0.5 (active).

And the normalized growth (locus YDR101C, strain arx1, active compounds read low)?
The normalized growth was 0.483 (active).

What about the normalized growth (locus YDR137W, strain rgp1, active compounds read low) of the same compound?
The normalized growth was 0.983.

And the normalized growth (locus YDR150W, strain NUM1, active compounds read low)?
Its normalized growth is 0.838 (active).

What about the normalized growth (locus YDR159W, strain sac3, active compounds read low) of the same compound?
Its normalized growth is 0.875.

And the normalized growth (locus YDR162C, strain NBP2, active compounds read low)?
Its normalized growth is 0.698 (active).

What about the normalized growth (locus YDR195W, strain ref2) of the same compound?
The normalized growth was 1.23 [resistant] (active).

And the normalized growth (locus YDR297W, strain sur2, active compounds read low)?
The normalized growth was 0.662 (active).

And the normalized growth (locus YDR318W, strain mcm21, active compounds read low)?
Its normalized growth is 0.565 (active).

And the normalized growth (locus YDR334W, strain swr1, active compounds read low)?
The normalized growth was 0.93.

What about the normalized growth (locus YDR335W, strain msn5, active compounds read low) of the same compound?
The normalized growth was 0.782 (active).

What about the normalized growth (locus YDR388W, active compounds read low) of the same compound?
The normalized growth was 0.481 (active).

What about the normalized growth (locus YDR392W, strain spt3, active compounds read low) of the same compound?
The normalized growth was 0.825.

What about the normalized growth (locus YDR502C, strain sam2, active compounds read low) of the same compound?
Its normalized growth is 0.513 (active).

What about the normalized growth (locus YEL003W, strain gim4, active compounds read low) of the same compound?
The normalized growth was 0.679 (active).

What about the normalized growth (locus YEL037C, strain rad23, active compounds read low) of the same compound?
Its normalized growth is 0.57 (active).

And the normalized growth (locus YEL061C, strain CIN8 (second series), active compounds read low)?
Its normalized growth is 0.885 (active).

And the normalized growth (locus YEL061C, strain CIN8, active compounds read low)?
Its normalized growth is 0.793 (active).

What about the normalized growth (locus YER015W, strain faa2, active compounds read low) of the same compound?
The normalized growth was 0.693 (active).

What about the normalized growth (locus YER016W, strain bim1, active compounds read low) of the same compound?
The normalized growth was 0.69 (active).

What about the normalized growth (locus YER110C, active compounds read low) of the same compound?
Its normalized growth is 0.977.

And the normalized growth (locus YER111C, strain swi4, active compounds read low)?
Its normalized growth is 0.886 (active).

And the normalized growth (locus YER155C, strain BEM2 (second series), active compounds read low)?
Its normalized growth is 0.913.

What about the normalized growth (locus YER155C, strain BEM2, active compounds read low) of the same compound?
The normalized growth was 1.01.

And the normalized growth (locus YER167W, strain BCK2, active compounds read low)?
Its normalized growth is 0.614 (active).

And the normalized growth (locus YFR010W, strain ubp6, active compounds read low)?
Its normalized growth is 0.615 (active).

What about the normalized growth (locus YGL078C, strain dbp3, active compounds read low) of the same compound?
Its normalized growth is 0.681 (active).

And the normalized growth (locus YGL086W, strain mad1, active compounds read low)?
Its normalized growth is 0.595 (active).

And the normalized growth (locus YGL167C, strain pmr1, active compounds read low)?
Its normalized growth is 1.01.

What about the normalized growth (locus YGL173C, strain kem1, active compounds read low) of the same compound?
The normalized growth was 0.567 (active).

And the normalized growth (locus YGL227W, strain vid30, active compounds read low)?
Its normalized growth is 0.885 (active).

And the normalized growth (locus YGL240W, strain doc1, active compounds read low)?
Its normalized growth is 0.914.

And the normalized growth (locus YGL248W, strain PDE1, active compounds read low)?
The normalized growth was 0.671 (active).

And the normalized growth (locus YGL253W, strain hxk2, active compounds read low)?
The normalized growth was 0.535 (active).

And the normalized growth (locus YGR078C, strain PAC10, active compounds read low)?
Its normalized growth is 0.735 (active).

And the normalized growth (locus YGR135W, strain pre9, active compounds read low)?
Its normalized growth is 0.709 (active).

And the normalized growth (locus YGR229C, strain SMI1, active compounds read low)?
Its normalized growth is 0.694 (active).

And the normalized growth (locus YGR252W, strain gcn5, active compounds read low)?
Its normalized growth is 0.544 (active).

What about the normalized growth (locus YHR013C, strain ard1, active compounds read low) of the same compound?
The normalized growth was 0.557 (active).

What about the normalized growth (locus YHR027C, strain rpn1, active compounds read low) of the same compound?
Its normalized growth is 0.73 (active).

And the normalized growth (locus YHR030C, strain SLT2, active compounds read low)?
Its normalized growth is 0.796 (active) and 0.77 (active).

What about the normalized growth (locus YHR079C, strain IRE1 (second series), active compounds read low) of the same compound?
Its normalized growth is 0.535 (active).

And the normalized growth (locus YHR079C, strain IRE1, active compounds read low)?
The normalized growth was 0.763 (active).

And the normalized growth (locus YHR094C, strain hxt1, active compounds read low)?
Its normalized growth is 0.801 (active).

And the normalized growth (locus YHR129C, strain ARP1, active compounds read low)?
The normalized growth was 0.808 (active).

And the normalized growth (locus YHR142W, strain chs7, active compounds read low)?
Its normalized growth is 0.706 (active).

And the normalized growth (locus YHR200W, strain rpn10, active compounds read low)?
Its normalized growth is 0.674 (active).

What about the normalized growth (locus YIL066C, strain RNR3, active compounds read low) of the same compound?
The normalized growth was 0.737 (active).

And the normalized growth (locus YIL073C, strain SPO22, active compounds read low)?
Its normalized growth is 0.681.

What about the normalized growth (locus YIL125W, strain kgd1, active compounds read low) of the same compound?
Its normalized growth is 0.803 (active).

What about the normalized growth (locus YIR030C, strain dcg1, active compounds read low) of the same compound?
Its normalized growth is 0.59 (active).

And the normalized growth (locus YJL092W, strain hpr5, active compounds read low)?
Its normalized growth is 0.659 (active).

And the normalized growth (locus YJL095W, strain BCK1 (second series), active compounds read low)?
The normalized growth was 0.684 (active).

And the normalized growth (locus YJL095W, strain BCK1, active compounds read low)?
Its normalized growth is 0.563 (active) and 0.76 (active).

What about the normalized growth (locus YJL115W, strain asf1, active compounds read low) of the same compound?
Its normalized growth is 0.861 (active).

And the normalized growth (locus YJL129C, strain trk1, active compounds read low)?
The normalized growth was 1.05.

And the normalized growth (locus YJL134W, strain LCB3, active compounds read low)?
Its normalized growth is 1.01.

And the normalized growth (locus YJL154C, strain vps35, active compounds read low)?
Its normalized growth is 0.993.

What about the normalized growth (locus YJL164C, strain tpk1, active compounds read low) of the same compound?
The normalized growth was 0.462 (active).

What about the normalized growth (locus YJL166W, strain qcr8, active compounds read low) of the same compound?
The normalized growth was 0.549 (active).

And the normalized growth (locus YJL168C, strain set2, active compounds read low)?
The normalized growth was 0.972.

And the normalized growth (locus YJL187C, strain SWE1 (second series), active compounds read low)?
Its normalized growth is 0.524 (active).

And the normalized growth (locus YJR043C, strain POL32, active compounds read low)?
Its normalized growth is 0.717 (active).

And the normalized growth (locus YJR066W, strain TOR1, active compounds read low)?
The normalized growth was 0.744 (active).
